Screens: PubChem BioAssay, National Center for Advancing Translational Sciences (NCATS)
EPAC2 ag: qHTS for Agonist of cAMP-regulated guanine nucleotide exchange factor 4 (EPAC2): primary screen; 360,000 compounds, 0.079% hits; EPAC2 activation, biochemical qHTS; response scale: 100% = 6.5 mM cAMP response; Rap guanine nucleotide exchange factor 4 (Homo sapiens), Q8WZA2; Potency, µM (top dose mostly 154 µM), for the others: at the top dose activation, usual class: activators; further: nearly all actives have a fitted effect of over 50% in size
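Compounds were added across a concentration range to EPAC2 (100 nM), RAP1B-BODIPY-GDP (250 nM) and GDP (50 uM). After 5 min at room temperature, fluorescence was recorded at 5-min intervals for 30 min.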
EPAC1 agonist: qHTS for Agonist of cAMP-regulated guanine nucleotide exchange factor 3 (EPAC1): primary screen. EPAC1 agonist qHTS, biochemical assay; response scale: 100% = response to 6.5 mM cAMP. Potency, µM (titrated, usually from 154 µM), for the others: at the highest dose activation, most hits filed as activators. 360,000 compounds, 0.073% hits. AID 720707, 2013; further: nearly all actives have a fitted effect of over 60% in size
Target sequence (O95398 whole entry, looked up): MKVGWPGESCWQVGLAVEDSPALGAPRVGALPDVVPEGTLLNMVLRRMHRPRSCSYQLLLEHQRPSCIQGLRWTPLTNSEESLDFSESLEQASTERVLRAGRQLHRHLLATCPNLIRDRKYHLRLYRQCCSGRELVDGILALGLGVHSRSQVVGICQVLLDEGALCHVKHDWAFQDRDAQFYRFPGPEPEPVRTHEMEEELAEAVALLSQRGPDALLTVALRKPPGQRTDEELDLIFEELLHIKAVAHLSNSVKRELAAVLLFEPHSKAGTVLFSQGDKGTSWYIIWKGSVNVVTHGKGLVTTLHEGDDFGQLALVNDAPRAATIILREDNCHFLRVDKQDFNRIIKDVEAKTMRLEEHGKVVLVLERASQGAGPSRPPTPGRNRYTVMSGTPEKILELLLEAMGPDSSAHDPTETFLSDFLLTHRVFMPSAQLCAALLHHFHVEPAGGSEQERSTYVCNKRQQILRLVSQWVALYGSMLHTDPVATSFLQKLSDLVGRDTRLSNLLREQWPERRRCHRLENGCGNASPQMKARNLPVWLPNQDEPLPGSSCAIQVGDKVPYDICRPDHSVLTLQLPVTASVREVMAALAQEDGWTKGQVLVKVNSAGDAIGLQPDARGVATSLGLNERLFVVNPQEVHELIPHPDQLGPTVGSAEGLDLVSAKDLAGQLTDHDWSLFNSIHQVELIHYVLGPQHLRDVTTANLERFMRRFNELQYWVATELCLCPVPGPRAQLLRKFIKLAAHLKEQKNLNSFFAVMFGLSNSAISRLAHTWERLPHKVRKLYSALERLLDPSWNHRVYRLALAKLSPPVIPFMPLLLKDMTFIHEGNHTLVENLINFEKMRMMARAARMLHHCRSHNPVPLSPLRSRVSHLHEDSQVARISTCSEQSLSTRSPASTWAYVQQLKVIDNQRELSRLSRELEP
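Nucleotide exchange by EPAC1 (100 nM) on Rap1B–BODIPY-GDP (250 nM) in the presence of 50 uM GDP is tracked fluorescently at 480/540 nm over 30 min. Signals are normalized to a 6.5 mM cAMP control.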
EPAC1 antagonist: qHTS for Antagonist of cAMP-regulated guanine nucleotide exchange factor 3 (EPAC1): primary screen. EPAC1 GEF assay, Rap1b-BODIPY-GDP exchange fluorescence. Rap guanine nucleotide exchange factor 3 (Homo sapiens), O95398. AID 720709, 2013. Potency, µM (top dose mostly 115 µM), without a hit: top-dose activity change, negative = inhibition, most hits filed as inhibitors. 360,000 compounds, 0.14% hits;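 further: plate controls were vehicle for no effect and positive control for full effect; nearly all actives have a fitted effect of over 50% in size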
USP1-UAF1 inh: Inhibitors of USP1/UAF1: Primary Screen. Ubiquitin carboxyl-terminal hydrolase 1 (Homo sapiens), O94782. recombinant USP1/UAF1, Ub-Rhodamine cleavage fluorescence. Potency, µM (top dose mostly 57.1 µM), for inactives: at the highest dose activity change, negative = inhibition, usual class: inhibitors. 390,000 compounds, 0.23% hits. AID 743255, 2014; further: on the % scale 0 is the no-effect control and ±100 the full control effect; nearly all actives have a fitted effect of over 60% in size
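USP1/UAF1 complex (1 nM) preincubated 15 min at room temperature with compound, then Ub-Rho substrate (150 nM final) added. Kinetic fluorescence at 480/540 nm over 6 reads at 60 s intervals; 50 mM HEPES pH 7.8, 0.5 mM EDTA, 0.1 mg/ml BSA, 1 mM TCEP, 0.01% Tween-20.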
EPAC2 antagonist: qHTS for Antagonist of cAMP-regulated guanine nucleotide exchange factor 2 (EPAC2): primary screen; EPAC2 GEF exchange of Rap1B-BODIPY-GDP, fluorescence; 360,000 compounds, 0.18% hits; Rap guanine nucleotide exchange factor 4 (Homo sapiens), Q8WZA2; Potency, µM (doses to about 114 µM), inactives show at the highest dose activity, negative = inhibition, most hits filed as inhibitors; further: on the % scale 0 is the no-effect control and ±100 the full control effect; nearly all actives have a fitted effect of over 45% in size
* = called active by the depositor; ? = inconclusive; / = not tested or not shown; [ ] = another dose, or the depositor's remark. Most compounds without a hit are left out; they make up all but 0.44% or so of the library. The call rests on the fitted dose curve; in most records, active means well fitted curve in the direction sought with a large enough effect; inconclusive means small, poorly fitted or top-dose-only effect, or another doubt; inactive means no such curve, though single readings can be large; an effect the other way counts as inactive or inconclusive. Potency means the concentration at half of the fitted maximal effect.

SMILES	EPAC2 ag	EPAC1 agonist	EPAC1 antagonist	USP1-UAF1 inh	EPAC2 antagonist
Cc1cc(C)c2nc(N3C(=O)C(O)=C(C(=O)c4ccco4)C3c3ccco3)sc2c1 (configuration not stated)	5%	-12%	50µM*	-10%	-7%
COC1=C(c2ccccc2)C(=O)c2ccccc2C1=O	9%	-1%	23%	14µM*	-4%
O=C(NCc1ccc(OC(F)(F)F)cc1)c1cccc2c1C(=O)c1ccc(N3CCCCC3)cc1S2(=O)=O	100µM*	-11%	22%	25µM*	202%
CN(C)c1ccc(C=c2c3ccccc3n3c2cc(-c2ccccc2)[n+]3C)cc1	11%	16%	-15%	18µM*	-1%
Cc1cccc(N2C(=O)c3cccc4c(N)ccc(c34)C2=O)c1	100µM*	89µM*	292%	28µM*	276%
O=C(COc1ccc2ccccc2c1)NC1CC(=O)N(c2cccc(F)c2)C1 (configuration not stated)	/	/	/	-19%	/
CCOC(=O)c1c(NC(=O)/C=C/c2ccc3c(c2)OCO3)sc(C)c1CC	6.3µM*	-13%	-1%	-11%	11%
CCc1ccc(S(=O)(=O)/N=C2\C=C(Nc3cccc(C(=O)O)c3)C(=O)c3ccccc32)cc1	4%	-8%	?	5.6µM*	?
Cc1ccc(NC(=O)CCCn2c(=O)c3cccn3c3cccnc32)c(Cl)c1	/	/	/	-12%	/
Clc1ccc(/C=C\c2nccc3c2[nH]c2ccccc23)cc1	2%	-10%	21%	-21%	10%
CCCC(=O)N1CCc2cc(OC)c(OC)cc2C1COc1ccccc1OC (configuration not stated)	6%	-4%	11%	-24%	-4%
COCCNC(=O)C1CCN(S(=O)(=O)c2ccc3c(c2)CCCN3C(C)=O)CC1	/	/	/	-15%	/
CCCCNc1ccc2c3c(cccc13)C(=O)N(CCCC)C2=O	100µM*	79µM*	250%	25µM*	183%
Cc1cccc(NC(=O)CS(=O)(=O)c2nc(-c3ccccc3)cn2-c2cccc(Cl)c2)c1C	/	/	/	-17%	/
O=C(c1cc(-c2ccc(Cl)cc2)on1)N(Cc1cccc(F)c1)Cc1ccco1	/	/	/	-12%	/
COc1cccc(OCCOc2ccc(/C=C3\C(=N)N4N=C(S(C)(=O)=O)SC4=NC3=O)cc2OC)c1	4%	1%	71µM*	-21%	-3%
CSC1=NSC2=NC(=O)/C(=C/c3coc4ccc(O)cc4c3=O)C(=N)N12	100µM*	79µM*	165%	22µM*	419%
COc1cccc(C(=O)c2cn(CC(=O)Nc3ccc4c(c3)OCCO4)c3nc(C)ccc3c2=O)c1	/	/	/	11%	/
Cc1ccc(NC(=O)c2oc3ccc(S(=O)(=O)N(C)C4CCCCC4)cc3c2C)c(C)c1	/	/	/	-20%	/
CN(C)c1ccc2nc3c(=O)[nH]c(=O)nc-3n(CC(O)C(O)C(O)CO)c2c1 (configuration not stated)	9%	20%	?	28µM*	3%
O=C(O)c1ccccc1NS(=O)(=O)c1ccc(NN=Cc2ccc(F)cc2)c([N+](=O)[O-])c1	6%	4%	50µM*	-12%	-10%
COc1ccc(N(C)C(=O)Nc2ccc3nsnc3c2)cc1	-2%	-15%	-8%	-18%	2%
O=C1NC(=Nc2ccccc2Cl)S/C1=C\c1cccc([N+](=O)[O-])c1	5%	10%	-23%	-19%	-9%
O=C(O)CCNc1cc(N2CCN(C(=O)c3ccco3)CC2)c2noc3c2c1C(=O)c1ccccc1-3	-3%	-5%	?	14µM*	-22%
COc1cc(S(=O)(=O)N(Cc2cccs2)CC2CCCO2)ccc1-n1cnnn1 (configuration not stated)	9%	1%	8%	-3%	2%
SMILES	EPAC2 ag	EPAC1 agonist	EPAC1 antagonist	USP1-UAF1 inh	EPAC2 antagonist
Cc1cccc(OCC(=O)Nc2c(C(=O)N3CCN(c4ccccc4)CC3)oc3ccccc23)c1	/	/	/	-11%	/
CCN(CC)c1ccc(/C=C(/C#N)C(=O)NC(C)C)o1	11%	13%	12%	25µM*	-13%
CCOC(=O)N1CCc2c(sc3c2c(=O)n(CCc2ccccc2)c(=O)n3Cc2c(F)cccc2Cl)C1	/	/	/	-14%	/
CN(C)CCCN(C(=O)c1ccc(S(=O)(=O)N(C)C2CCCCC2)cc1)c1nc2ccc(F)cc2s1	7%	7%	-5%	-19%	-8%
COc1ccc(C(C)(O)c2nc(-c3csc4ccccc34)cs2)cc1 (configuration not stated)	11%	-8%	2%	/	-23%
C=CCOc1ccc(C=NNc2ccc(S(=O)(=O)Nc3ccccc3C(=O)O)cc2[N+](=O)[O-])cc1OC	1%	-6%	50µM*	?	?
CC(=O)[C@H]1[C@@H]2C(=O)N(c3cccc(Cl)c3)C(=O)[C@@H]2[C@H]2c3ccccc3C=CN21	15%	3%	-8%	10µM*	0%
N#C/C(=C/c1ccc(N2CCOCC2)o1)c1nc2ccccc2[nH]1	100µM*	89µM*	-7%	25µM*	46%
O=C(O)c1ccccc1NS(=O)(=O)c1ccc(NN=Cc2cccc(Cl)c2)c([N+](=O)[O-])c1	-8%	-3%	50µM*	?	?
O=C(NCc1ccc(OC(F)(F)F)cc1)c1cccc2c1C(=O)c1ccc(N3CCCC3)cc1S2(=O)=O	100µM*	8%	-9%	17%	79µM*
Cc1c(C(=O)Nc2ccc(C(C)C)cc2)sc2nc[nH]c(=O)c12	/	/	/	-10%	/
CCCCN1C(=O)c2[nH]nc(-c3ccccc3O)c2C1c1ccc(OCc2ccccc2)cc1 (configuration not stated)	/	/	/	-15%	/
CC(=O)N(C(C)=O)N1C(=O)c2cccc3c(N4CCOCC4)ccc(c23)C1=O	-105%	112µM*	?	-17%	38%
COCCCNC(=O)CSc1nc(-c2cccc(F)c2)[nH]c1-c1ccccc1	/	/	/	-12%	/
O=C1C2C3CC(C2C(=O)N1c1cccc(Cl)c1)[C@H](O)C3O (some centres not stated)	1%	3%	-20%	-23%	4%
CS(=O)(=O)c1ccc2nc(NC(=O)C3CCCO3)sc2c1 (configuration not stated)	-3%	5%	3%	-5%	4%
COc1cccc(NC(=O)Cn2c(=O)ccc3cc(S(=O)(=O)N4CCC(C)CC4)ccc32)c1	/	/	/	-11%	/
C#CCOCCOCCOCCNc1nc(N2CCN(C(=O)CCCCCCCCCCNC(=O)Cn3cc(C[C@@H](C)O)nn3)CC2)nc(N2CCN(C(=O)CCCCCCCCCCNC(=O)[C@@H]([C@H](C)CC)n3cc(CCCCCN)nn3)CC2)n1	16%	19%	50µM*	?	-28%
N=C1/C(=C/c2cccs2)C(=O)N=C2SN=C(SCc3ccccc3)N12	-2%	5%	79µM*	-9%	0%[57.1 µM]
CC1(C2CCC3C4CCC5CC6(CCC5(C)C4C(=O)CC32C)OCCO6)OCCO1 (configuration not stated)	5%	8%	?	-2%	56µM*
Cc1[nH]n(-c2ncc(-c3ccccc3)s2)c(=O)c1C(c1ccc(Br)cc1)C(C#N)C#N (configuration not stated)	3%	10%	16µM*	-24%	-18%
